Screening results (PubChem)
An excerpt weighted towards active compounds, which were near 14% of everything screened.
HCV inh: blocks hepatitis C virus; actives 3.4% (n = 340,000); Potency, µM (titrated, usually from 41.8 µM), for inactives: top-dose activity change, negative = inhibition, hits mostly inhibitors; Huh7.5.1 HCVcc-Cre infection, luciferase reporter, 44 h; AID 651820; note: potency is the fitted concentration of half-maximal effect
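HCVcc-Cre virus at an moi near 0.5 was added right after compound to cells cultured 4 h from seeding (1,000 cells/well). Luciferase activity was determined 44 h later, 15 min after substrate addition at RT.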
HCMV antiviral: blocks human cytomegalovirus replication; HFF cells, HCMV-luciferase reporter, 72 h; active compounds read low; activity change, negative = inhibition, % at 57.5 µM; actives 4.5% (n = 410,000); AID 1259415; in the data active = activity change below about -60%; inconclusive = no clear call, values can overlap the other calls; inactive = above about -39%
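After 16 h attachment at 37C, HFF cells received test compound and HCMV-luciferase (1 PFU/cell); reporter luminescence read 72 h later, data normalized against buffer-only and known inhibitor Salinomycin.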
Marburg entry inh: inhibitors of Marburg virus binding or cell entry; Marburg virus pseudotyped entry inhibition, cell reporter; Potency, µM (series often up to 37.8 µM), for inactives: at the highest dose activity change, negative = inhibition, actives largely listed as inhibitors; actives 1.8% (n = 300,000); AID 540276; calls by dose curve; tested in HEK293 cells; note: potency is the fitted concentration of half-maximal effect
Pf growth 96h: inhibits malaria parasite growth, 96 h. Potency, µM (top dose mostly 28.7 µM), without a hit: top-dose activity change, negative = inhibition, usual class: inhibitors. P. falciparum luciferase reporter growth, 96 h. actives 6.9% (n = 320,000); note: potency is the fitted concentration of half-maximal effect
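Parasite growth measured via integrated firefly luciferase reporter in P. falciparum. Infected erythrocytes at 2% hematocrit, 0.05% parasitemia final were treated 96 hours at 37 C under 5% CO2, and luminescence was read.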
LASV entry inh: Lassa virus entry inhibition; actives 1.2% (n = 300,000); Potency, µM (top dose mostly 37.9 µM), for inactives: top-dose activity change, negative = inhibition, actives largely listed as inhibitors; Lassa virus pseudotype entry inhibition, cell reporter; calls by dose curve; tested in HEK293 cells; note: potency is the fitted concentration of half-maximal effect; nearly all actives have a fitted effect of over 50% in size
Pf growth 48h: inhibits P. falciparum growth in the first generation, 48 h | P. falciparum luciferase growth in erythrocytes, 48 h | Potency, µM (highest dose often 28.7 µM), for inactives: at the top dose activity change, negative = inhibition, hits mostly inhibitors | actives 5.9% (n = 310,000) | AID 504832; note: potency is the fitted concentration of half-maximal effect
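In quantitative HTS format, infected erythrocytes bearing luciferase-reporter parasites were treated for a single generation at 37 C. Luminescence after adding detection reagent served as the growth measure.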
Active calls of the source: *; ? = inconclusive; / = no result shown; [ ] = remark or other dose. Unless noted, calls come from the whole dose curve; as a rule, active = well fitted inhibition curve with a large enough effect; inconclusive = small, poorly fitted or top-dose-only effect, or another doubt; inactive = no such curve, though single readings can be large or run the other way. % is set by controls: 0 for no effect and ±100 for the full control effect.

SMILES | HCV inh | HCMV antiviral | Marburg entry inh | Pf growth 96h | LASV entry inh | Pf growth 48h
O=C(NCCCc1nc2ccccc2[nH]1)c1cccs1 | 6.1% | 1.8 | 24.3%[46.1 µM] | 11.7% | 0.7%[46.1 µM] | -9.1%[5.75 µM]
Cc1ccc(NC(=O)CSc2nnnn2C2CCCC2)cc1S(=O)(=O)N1CCOCC1 | 0.8% | ? | / | 8.28µM* | / | ?
COc1ccc(NC(=O)CSc2ncnc3c2cnn3CCc2ccccc2)cc1 | 2.2% | 101.7 | ? | 22.9% | 11.2µM* | 4.1%
COc1ccccc1N1CCN(C(=O)C2CCN(C(=O)c3ccc(C(C)(C)C)cc3)CC2)CC1 | ? | -2.2 | 16.9% | 0.0% | 8.1% | 4.65µM*
CCN(CC(=O)Nc1ccc2c(c1)OCCO2)C(=O)COc1cc(C)ccc1Cl | ? | -1.1 | -18.7% | -21.1% | -9.7% | 12.1%
CCN(CC(=O)Nc1c(F)cccc1F)C(=O)c1c(-c2ccccc2Cl)noc1C | / | -23.2 | / | / | / | /
COCCn1c(C)cc(O)c(C(c2ccccc2)N2CCN(c3ccc(F)cc3)CC2)c1=O (stereo not drawn) | / | ? | / | / | 7.2%[46.1 µM] | /
CCOc1ccc(NC(=O)c2nnn(-c3ccc(F)c(Cl)c3)c2C)cc1 | / | -10.4 | 1.8%[46.1 µM] | / | 10.1%[46.1 µM] | /
CCN(CC)S(=O)(=O)c1cccc(C(=O)NCCc2ccccc2)c1 | -19.7% | 4.6 | ? | / | -7.7% | /
COc1ccc2c(CN(C)Cc3ccccc3)cc(=O)oc2c1 | / | 156.7 | / | / | ? | /
Oc1[nH]c2ccccc2c1N=Nc1cccc(Cl)c1 | -26.4% | 134.3 | / | ? | / | 96.6%
CCCCOc1ccc(N2C(N)=NC(N)=NC23CCCCC3)cc1 | 8.4% | -32.4 | / | ? | / | 10.4µM*
CCc1cc(N2CCOCC2)cc2c1[nH]c1ccccc12 | 7.08µM* | 4.7 | -2.7% | ? | 2.1% | -7.3%
CC1=C(C(=O)N2CCN(c3cccc(Cl)c3)CC2)C2(CCCCC2)OC1=O | / | 11.7 | / | / | 2.3%[46.1 µM] | /
COc1cccc(CNCCSc2nnnn2C)c1OCc1ccc(Cl)cc1 | / | ? | 10µM* | / | -1.0%[46.1 µM] | /
C[C@H](O)c1n(C)c(Cl)c[n+]1C | / | / | 9.1% | / | / | /
Cc1nc(-c2ccc(F)cc2)c(CC(=O)N(C)CC(=O)Nc2ccccc2Br)s1 | -0.5% | -18.1 | -13.1% | ? | 11.4%[46.1 µM] | 13.1µM*
CCCCOc1ccc(Nc2nc(C)cc(C)c2C#N)cc1 | -4.4% | 67.8 | 9.6% | 10.4µM* | 15.5% | 7.5%
O=C(Nc1ccc2nc3n(c(=O)c2c1)CCCCC3)C(=O)Nc1ccccc1F | / | 19.4 | -13.9%[46.1 µM] | / | -22.4%[46.1 µM] | /
Cn1c(=O)c2c(nc(OCc3ccccc3)n2C)n(C)c1=O | ? | -26.0 | / | -0.8% | / | /
COc1ccc(S(=O)(=O)c2ccc(OC)cc2)cc1 | 25.9% | -36.3 | ? | / | -5.6% | 9.0%
O=C(Cc1ccc([N+](=O)[O-])cc1)N1CCc2ccccc2C1 | 21.0% | -4.0 | 6.4%[46.1 µM] | ? | 4.7% | -4.0%
COc1ccc(N2CCN(C(=O)CCCCCn3c(=S)[nH]c4cc5c(cc4c3=O)OCO5)CC2)cc1 | 1.7% | / | / | ? | / | ?
CCOC(=O)[C@]12CCCC=C1N(Cc1ccccc1)C(=O)[C@H](CC(=O)NCC13CC4CC(CC(C4)C1)C3)C2 | / | -21.7 | / | / | / | /
CCc1ccc(Nc2nc3c(S(=O)(=O)c4ccc(C)cc4)nnn3c3ccsc23)cc1 | / | -20.2 | / | / | ? | /
SMILES | HCV inh | HCMV antiviral | Marburg entry inh | Pf growth 96h | LASV entry inh | Pf growth 48h
CCOC(=O)Cc1csc(SCC(=O)Nc2cc(Cl)ccc2Oc2ccccc2)n1 | 10µM* | -8.8 | ? | / | 2.0% | -18.7%
COc1cccc(/C=N/NC(=O)c2ccc3nc[nH]c3c2)c1O | 12.1% | 0.0 | / | -28.2% | / | ?
COc1ccc(-c2csc(N(CCCN3CCOCC3)C(=O)c3ccco3)n2)cc1 | 10µM* | 24.4 | ? | -23.9%[5.75 µM] | ? | ?
CC(C)(C)C1CCC(=NOC(=O)c2ccc(F)cc2)CC1 (stereo not drawn) | 12.4% | -17.4 | 0.4%[46.1 µM] | 10.4µM* | -21.2% | ?
O=C(O)C(Cc1ccc(F)cc1)c1ccccc1 (stereo not drawn) | 13.4% | -17.7 | / | 3.29µM* | / | 47.0%
Cc1ccc(S(=O)(=O)N2CCC(C(=O)N3CCC[C@H]3C(=O)NCc3ccccc3)CC2)cc1 | -9.1% | -17.6 | -31.7% | 23.2% | -16.9% | ?
COc1ccc(CNC(=O)Cn2cnc3c(SC)nc(N)nc32)cc1 | 8.91µM* | -15.1 | / | / | / | /
Cc1cccc(C)c1NC(=O)C(c1ccnc2ccccc12)N1CCN(C)CC1 (stereo not drawn) | / | 45.1 | / | / | / | /
COc1cccc(Oc2ccc(N)cn2)c1 | ? | 11.4 | 26.1% | 3.0% | 12.8% | 35.7%
O=C(N/N=C/c1cccnc1)c1ccccc1 | 11.2% | ? | / | ? | / | 31.1%
CCN1C(=O)[C@H]2[C@@H](c3ccc(SC4CCCCC4)cc3)N[C@@](CC(C)C)(C(=O)OC)[C@H]2C1=O | ? | 39.8 | / | 2.94µM* | / | 11.7µM*
Cc1ccc(NC2CCCN(C(=O)c3cccc(-c4ncc[nH]4)c3)C2)cc1C (stereo not drawn) | 1.0% | -22.8 | / | 10.4µM* | / | ?
Cc1ccc2nc(C)c(C(=O)N/N=C/c3ccccc3[N+](=O)[O-])cc2c1 | -4.7% | -14.7 | -5.5% | 26.9% | -2.6% | 43.1%
O=C(Cc1cccnc1)N[C@@H]1CC[C@H](CCn2cc(Cc3ccccc3)nn2)O[C@@H]1CO | / | 32.5 | / | / | / | /
Cc1cc(C)n2nc(C(=O)OCC(=O)NC(=O)c3ccccc3)nc2n1 | 3.0% | -4.6 | 0.4%[46.1 µM] | 16.3% | -9.6% | 20.0%
CN1N=C2c3ccccc3CCC2C1c1ccc(F)cc1 (stereo not drawn) | 16.6% | -7.4 | ? | 1.65µM* | ? | 1.31µM*
O=C1NC(=S)N/C1=C/c1cccnc1 | -0.4% | -63.3* | / | ? | / | 1.3%
COC(=O)[C@]1(C)N[C@H](c2ccc(-c3cccc(Cl)c3)cc2)[C@@H]2C(=O)N(C)C(=O)[C@@H]21 | 23.9% | -31.0 | / | / | / | /
NC[C@H](O)C1CCCCCCC1 | / | / | -36.0% | / | / | /
O=C(Nc1ccccc1[N+](=O)[O-])c1cncc(Br)c1 | 4.4% | -73.9* | 10.4% | 66.2% | 11.8% | 30.6%
CCc1cccc(C)c1NC(=O)Cn1cnc2c1c(=O)n(C)c(=O)n2C | / | -4.7 | / | / | 7.0%[46.1 µM] | /
Cc1c(C)c2c(OCC(=O)NCc3cccnc3)cc3c(c2oc1=O)CCC(C)(C)O3 | -2.3% | -3.1 | / | ? | / | -7.5%
C=C(C)COc1ccc2c(C)c(C)c(=O)oc2c1OCC(=C)C | -27.7% | ? | ? | 3.6% | ? | 11.7µM*
CCN1C(=O)c2cccc3c(S(=O)(=O)N(C(C)=O)c4ccc(OC(C)=O)cc4)ccc1c23 | ? | 209.9 | / | / | / | /
